# Several values for one entry are separate records, joined by “and”; a condition that tells them apart may be missing. Equal entries are not always repeated. The campaign covered roughly 4,400 compounds. About 390 (8.9%) showed an effect of 50% or more. Only a selection was taken, and strong results are over-represented in it overall.
# Test system: Trypanosoma brucei
# Experiment: DNDI: Inhibition of Human African Trypanosomiasis, SBRI 427, in vitro at 2 ug.mL-1
# Format: functional
row,Compound,% inhibition
1,Cc1ccc(Oc2cc(/C(=N/O)NCc3cccs3)ccn2)c2c1CCC2,3%
2,CC(CCc1ccccc1)NCc1coc(-c2ccccc2Cl)n1 (configuration not stated),8%
3,Cc1cc(C)cc(Oc2ccc(/C(=N/O)NC3CCCCC3)cn2)c1,99%
4,CCOc1ccc(Oc2cc(/C(=N/O)Nc3ccccc3)ccn2)cc1,24%
5,CCCN(CCC)Cc1coc(-c2cccs2)n1,22%
6,Cc1ccc(N2CCN(Cc3coc(-c4cccc(F)c4)n3)CC2)cc1C,-4%
7,CCN1CCN(Cc2coc(-c3ccc(Cl)cc3Cl)n2)CC1,22%
8,CCC1CCCCN1Cc1coc(-c2ccccc2Cl)n1 (configuration not stated),-10%
9,Cc1cc(Oc2ccc(/C(=N/O)NC3CCc4ccccc43)cn2)cc(C(C)C)c1 (configuration not stated),35%
10,N#CCCN(Cc1coc(-c2cccc(F)c2)n1)CC1CCCO1 (configuration not stated),-9%
11,COc1cc(C)ccc1Oc1nc(C)ccc1/C(=N/O)NCCSC,-7%
12,C=CCN1CCN(/C(=N\O)c2ccc(C)nc2OCc2cccc(F)c2)CC1,3%
13,CCC(NCc1coc(-c2ccc(Cl)cc2Cl)n1)c1ccccc1 (configuration not stated),5% and 14%
14,Cc1ccccc1-c1nc(CNCC(C)(C)CN(C)C)co1,-8%
15,Cc1cccc(Oc2nc(C)ccc2/C(=N/O)N2CCN(c3ccc(F)cc3)CC2)c1,12%
16,O/N=C(\NCCN1CCCC1)c1cccnc1Oc1ccccc1F,30%
17,CCOc1cccc(-c2nc(CNc3ccccc3C)co2)c1,20%
18,CCCCN(CC#N)Cc1coc(-c2ccc(C)cc2)n1,7%
19,CCOc1ccc(Oc2cc(/C(=N/O)NC3CCCCC3)ccn2)cc1,51%
20,O/N=C(\NC1CCC1)c1cccnc1Oc1ccccc1OCc1ccccc1,97%
21,c1coc(-c2nc(CNC3CCc4ccccc43)co2)c1 (configuration not stated),17%
22,CCC(C)(C)N/C(=N\O)c1ccc(Oc2cccc3ccccc23)nc1,95%
23,Cc1ccc(/C(=N/O)N2CCCC2C)c(Oc2cccc(C(C)C)c2)n1 (configuration not stated),0%

row,Compound,% inhibition
1,COc1ccc(Oc2ncccc2/C(=N/O)NCc2ccccc2OC)cc1,94%
2,COc1cccc(-c2nc(CN(CCN(C)C)Cc3ccccc3)co2)c1,23%
3,Cc1ccc(C(C)C)c(Oc2cc(/C(=N/O)Nc3ccc(C(C)C)cc3)ccn2)c1,21%
4,O/N=C(\NCC1CCCO1)c1ccc(Oc2ccc(-n3ccnc3)cc2)nc1 (configuration not stated),32%
5,CCOc1ccc(Oc2cc(/C(=N/O)NC3CCc4ccccc43)ccn2)cc1 (configuration not stated),29%
6,Cc1ccc(/C(=N/O)N2CCCCC2)c(Oc2cccc(F)c2)n1,16%
7,CSc1ccccc1Oc1ncccc1/C(=N/O)NCc1c(F)cccc1F,58%
8,COc1ccc(CCN(C)Cc2coc(-c3ccc(Br)cc3)n2)cc1OC,65%
9,COc1ccc(Oc2nc(C)ccc2/C(=N/O)N2CCC=N2)cc1,8%
10,C=CCN1CCN(/C(=N\O)c2cccnc2Oc2ccc(Cl)cc2)CC1,7%
11,CC(C)(C)CNCc1coc(-c2ccccc2Br)n1,7%
12,COc1cccc(OC)c1CNCc1coc(-c2ccc(C(C)(C)C)cc2)n1,100%
13,CN(C)CCN(C)Cc1coc(-c2ccc(O)cc2)n1,7%
14,CN(Cc1ccco1)/C(=N\O)c1cccnc1Oc1ccc2c(c1)CCCC2,-1%
15,O/N=C(\NCc1ccccc1)c1cccnc1Oc1c(F)cccc1F,3%
16,Cc1ccc(Oc2nc(C)ccc2/C(=N/O)N2CCN(C)CC2)cc1,19%
17,COc1cc(C)ccc1Oc1nc(C)ccc1/C(=N/O)NCC1CCCCC1,0%
18,C=CCc1ccc(Oc2cc(/C(=N/O)NCc3ccc(OC)cc3)ccn2)c(OC)c1,88%
19,O/N=C(\NCC1CC1)c1cccnc1Oc1ccc2ccccc2c1,99%
20,COc1ccc(Oc2ncccc2/C(=N/O)NCc2ccccc2C)cc1,85%
21,O=Cc1nccn1Cc1coc(-c2ccc(Br)cc2)n1,11%
22,COc1cc(-c2nc(CNCC(c3ccccc3)c3ccccc3)co2)cc(OC)c1OC,22%
23,CC1CCCN1/C(=N\O)c1cccnc1OCc1ccccc1F (configuration not stated),-5%

row,Compound,% inhibition
1,CC(C)(C)COc1ncccc1/C(=N/O)N1CCCC1,0%
2,N/C(=N\O)c1ccc(Oc2ccc3ccccc3c2)nc1,12%
3,Cc1ccc(/C(=N/O)NC2CCc3ccccc32)c(Oc2c(F)c(F)cc(F)c2F)n1 (configuration not stated),7%
4,COc1ccc(Oc2nc(C)ccc2/C(=N/O)NCCN2CCCC2)cc1,-2%
5,Cn1nc(C(C)(C)C)cc1NCc1coc(-c2cccc3ccccc23)n1,25%
6,COc1ccc(-c2nc(CNCCCN3CCCCC3C)co2)cc1 (configuration not stated),97%
7,COc1cccc(-c2nc(Cn3cnc(-c4ccccc4)c3)co2)c1,-15%
8,CC(C)c1ccc(N/C(=N\O)c2ccc(Oc3ccc(-n4ccnc4)cc3)nc2)cc1,11%
9,Cc1ccc(/C(=N/O)N2C(C)CCCC2C)c(Oc2ccc(F)cc2)n1 (configuration not stated),28%
10,O/N=C(\NC1CCc2ccccc21)c1cccnc1Oc1ccc2ccccc2c1 (configuration not stated),97%
11,O/N=C(\NCC1CCCO1)c1ccc(Oc2ccc3oc4ccccc4c3c2)nc1 (configuration not stated),-8%
12,COc1ccc(CN/C(=N\O)c2ccc(C)nc2Oc2cccc3c2CCCC3)cc1,1%
13,Cc1nccn1/C(=N\O)c1ccc(Oc2ccc(Cl)cc2)nc1,5%
14,Cc1ccc(/C(=N/O)NCc2cc(F)ccc2F)c(Oc2cc(Cl)ccc2Cl)n1,-39%
15,Cc1ccccc1-c1nc(CNCc2ccccn2)co1,15%
16,COc1ccc(Oc2ncccc2/C(=N/O)NCc2ccccn2)cc1,2%
17,COCC(C)N/C(=N\O)c1ccc(Oc2ccc(Cl)cc2)nc1 (configuration not stated),31%
18,Cc1ccc(Oc2ncccc2/C(=N/O)NCc2ccncc2)c2c1CCC2,8%
19,CCCC(CCC)NCc1coc(-c2ccccc2Br)n1,-3%
20,O/N=C(\NCc1c(F)cccc1F)c1ccc(Oc2cccc3c2CCCC3)nc1,15%
21,c1csc(-c2nc(CNCC3CCCO3)co2)c1 (configuration not stated),2%

# From ChEMBL document CHEMBL1857833, “Screening and optimization of specific chemical series against human African Trypanosomiasis (HAT)”
